From the OligoGym collection

molecular target: CD27; test: pooled miR-30 sensor sort-seq; sequence = guide strand; settings: shRNA
Further: reference of the scale not given here.

Row | Sequence | sensor-assay potency score (higher = more potent)
1 | TTTGTTTGATCTATATTTCCTT | 0.303
2 | TTGTTTGATCTATATTTCCTTC | -0.475
3 | TTTCCTTCGTTGATGGAGGAAC | -0.814
4 | TGTAACGACAAGGCTCTGCAGG | -0.28
5 | TTGATCTATATTTCCTTCGTTG | -0.282
6 | TTCTATGCTGGTCACAGTCCTT | -1.06
7 | TGGAAGAGGATCACACTCGGTG | -0.658
8 | AAGGATGCGAATAAAATCGGAG | -0.423
9 | TTTCGCAGCAGGAAGTGTGTTT | 0.0361
10 | ATGCGAATAAAATCGGAGCTGC | -0.25
11 | TGAAAACAAGGAACATTCCAGA | -0.449
12 | TTTTCGGTAATCCTCCTGGATG | -1.32
13 | AAAACAAGGAACATTCCAGAGA | -0.821
14 | TTTGATCTATATTTCCTTCGTT | 0.393
15 | TCACACTGAGCAGCCTTTCTAT | -1.13
16 | TAAAATCGGAGCTGCACAGGGA | 0.114
17 | TCACACTCGGTGCACTCCTTGT | -1.13
18 | TCTGGCAGCACAGCTTTCCCTG | -1.15
